# Measurements reported in PubChem BioAssay AID1347076 (National Center for Advancing Translational Sciences (NCATS), 2019).
# In all, about 400,000 compounds went through this assay and about 13,000 (3.2%) were called active. About 18% were inconclusive and are not listed. For the sample, actives were picked, then their nearest neighbours and some compounds at random. Unmarked numbers belong to inactive results. The call rests on the fitted dose curve; in most records, active means well fitted cell-killing curve with a large enough effect; inconclusive means small, poorly fitted or top-dose-only effect, or effect the other way; inactive means flat fitted curve, though single readings scatter.
# Assay: qHTS assay for MDR1-selective chemotherapeutics: Primary screen using the drug-selected MDR subline cells KB-V1; further: nearly all actives have a fitted effect of over 60% in size
# Conditions: KB-V1 MDR cells viability, CellTiter-Glo, 72 h; series mostly up to 46.1 µM; activity change, negative = cytotoxicity: at the top concentration
# Method in brief: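 In this primary screen, KB-V1 cells overexpressing P-gp are incubated with library compounds (lowest to highest concentration) for 72 h at 37 degrees C before a luminescent ATP viability read.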
# On the % scale 0 is the no-effect control and ±100 the full control effect; potency means the concentration at half of the fitted maximal effect.
Structure (SMILES),"activity change, negative = cytotoxicity [%]",Potency
CCc1ccccc1OCCSc1nc(-c2cccs2)nc2cc(=O)[nH]n12,-1.44,–
CN(c1ccccc1)c1nc(N)c([N+](=O)[O-])c(NCc2ccco2)n1,–,20.6 µM (active)
COc1ccc(C(CNC(=O)c2ccc(OCc3cscn3)cc2)N2CCCC2)cc1 (stereo unspecified),-28.3,–
COc1cccc(OC)c1C(=O)Nc1sc2c(c1C(N)=O)CCCC2,-18.8,–
N#Cc1ccc(Oc2ccc(C(F)(F)F)cc2NC(=O)c2ccc(F)cc2)cc1,14.9,–
O=S(=O)(c1ccccc1)N1CCc2ccccc21,-0.951,–
CC(C)c1ccc(NC(=O)CN(C)S(=O)(=O)c2ccc3c(c2)c(=O)n(C)c(=O)n3C)cc1,-2.65,–
Brc1ccccc1C1N=C(c2ccccc2)NO1 (stereo unspecified),5.43,–
NC1=NC(=O)C(Cc2cccc(Cl)c2Cl)S1 (stereo unspecified),–,18.4 µM (active)
COc1ccc(-c2coc3c(C(=O)NC(C)C)cccc23)c(C)c1,-5.97,–
CCOC(=O)N1CCN(S(=O)(=O)c2cc(Br)cc3c2N(C(=O)C2CC2)CC3)CC1,-6.54,–
CCOc1cc(N2CCOCC2)c(OCC)cc1NC(=O)c1ccc(C)s1,2.44,–
CCCc1nc2ccccc2n1C(C)C(=O)NC(C)(C)C (stereo unspecified),-9.93,–
Cc1cccc2nc(CSc3nc4[nH]ncc4c(=O)n3-c3cccc(Cl)c3)cc(=O)n12,–,23.1 µM (active)
COC(=O)c1c(C)[nH]c(C(=O)/C=C/c2ccc(Cl)cc2)c1C,–,14.6 µM (active)
O=C(COC(=O)c1ccccc1OCCOc1ccccc1)Nc1cccc(Br)c1,0,–
CCN(CC)CCNC(=O)c1ccc(NC(=O)c2cc(-c3ccncc3)nc3ccccc23)cc1,-4.9,–
O=C(Nc1ccccc1)c1ccccc1Br,4.37,–
CCN(CC)S(=O)(=O)c1ccc(OC)c(NC(=O)CCc2c(C)noc2C)c1,-7.82,–
Cc1ccc2nc(/C(C#N)=C/c3ccc(-c4ccc(C(=O)OC(C)C)cc4)o3)[nH]c2c1,0.0041,–
CCOC(=O)N1CCN(C(=O)C[C@@H]2C[C@@]3(C(=O)OC)CCCCC=C3N(CCC3=CCCCC3)C2=O)CC1,0,–
Cn1c(=O)n(C)c2cc(S(=O)(=O)N3CCCc4ccccc43)ccc21,–,8.2 µM (active)
O=C(NC1CCCC1)C1CCN(C(=O)Nc2cccc(Cl)c2)CC1,2.05,–
COc1ccc(C(=O)Nc2ccc(N3CCC(C)CC3)cc2)cc1Br,7.59,–
COc1ccc(C/C(C)=N/NC(=O)c2cc(C)oc2C)cc1,-7.09,–
Cn1c(=N)n(CC(O)c2ccccc2)c2ccccc21 (stereo unspecified),0.812,–

Structure (SMILES),"activity change, negative = cytotoxicity [%]",Potency
O=C(NCC(F)(F)F)c1ccc(S(=O)(=O)NCCc2ccc3c(c2)OCCO3)cc1,-0.75,–
COCCNc1nc(NCc2ccc(NC(C)=O)cc2)c2sccc2n1,23.4,–
O=C(NCC1COc2ccccc2O1)C1(c2ccccc2)CCCC1 (stereo unspecified),0,–
O=C(NCc1cccnc1)c1ccc2nc([C@@H]3O[C@H](CO)[C@H](O)[C@H](O)[C@H]3O)[nH]c2c1,-1.88,–
Nc1ncnc2c1ncn2[C@@H]1O[C@H](C(=O)NCC(F)(F)F)[C@@H](O)[C@H]1O,13.3,–
CN(Cc1ccccc1)C(=O)[C@@H]1CCCN1C(=O)[C@@H]1CCCN1C(=O)c1c(F)cccc1F,12.5,–
CC(=O)Nc1cccc(-c2ccnc3c2CC(C)(C(=O)NCc2ccco2)O3)c1 (stereo unspecified),-1.06,–
Nc1ccc(/C=C/c2ccnc3ccccc23)c([N+](=O)[O-])c1,-13.2,–
COc1ccc(C(O)c2nc(-c3ccc4c(c3)OCO4)cs2)cc1 (stereo unspecified),2.33,–
O=S(=O)(c1cccs1)N1CCN(Cc2ccccc2)CC1,–,16.4 µM (active)
COCCNC(=O)C1C(=O)Nc2ccccc2C(=O)N1c1ccc2c(c1)OCCO2 (stereo unspecified),-6.15,–
COc1cccc(C(=O)Nc2cccnc2)c1OC,8.39,–
COc1ccc(C(=O)N(C)Cc2ccc(OC)c(OC)c2OC)cc1S(=O)(=O)N1CCOCC1,-7.85,–
CCOC(=O)c1nn(-c2cccc(C)c2)cc1C(=O)c1ccccc1,–,14.6 µM (active)
N#Cc1ccccc1NC(=O)c1cccc(COc2ccc(Cl)cc2Cl)c1,0.166,–
O=C(COC(=O)c1ccc(S(=O)(=O)N2CCCCCC2)cc1)Nc1ccccc1C(F)(F)F,22.5,–
Cc1cc(-c2n[nH]c(=S)n2/N=C/C(Br)=C/c2ccccc2)n[nH]1,–,10.3 µM (active)
C=CCNC(=O)c1ccc2nc(-c3ccco3)c(-c3ccco3)nc2c1,-3.16,–
CCOC(=O)c1c(NC(=O)CSc2cn(CCNC(=O)c3cccc(C(F)(F)F)c3)c3ccccc23)sc2c1CCC2,10.6,–
Cn1cccc1/C=N/NC(=O)CNc1cccc2ccccc12,-5.81,–
Cc1ccc2nc(CN3CCN(S(=O)(=O)c4ccc(C)c(C)c4)CC3)oc2c1,15,–
Cc1cc2cc(CN(Cc3cccs3)Cc3nnnn3CC3CCCO3)c(=O)[nH]c2cc1C (stereo unspecified),-10.7,–
CCOC(=O)c1c(NC(=S)SC)sc(C(=O)N2CCc3ccccc3C2)c1C,10.7,–
CCCn1nc(NS(=O)(=O)c2ccc(F)cc2)c2cc3ccccc3nc21,14.6,–
CCc1ccc(NC(=O)c2ccc(Cn3cc([N+](=O)[O-])cn3)cc2)cc1,–,4.61 µM (active)
O=C(Nc1cc(S(=O)(=O)N2CCCCC2)ccc1Cl)C1COc2ccccc2O1 (stereo unspecified),–,14.6 µM (active)

Structure (SMILES),"activity change, negative = cytotoxicity [%]",Potency
O=C(COC(=O)c1ccccc1)Nc1cccc(S(=O)(=O)N2CCOCC2)c1,-1.3,–
Cc1ccc2nc(CNC(=O)c3ccccc3)[nH]c2c1,9.02,–
CC(=O)Nc1ccc2c3c(ccc([N+](=O)[O-])c13)CC2,27,–
O=C(NCCCNC(=O)c1ccccc1Cl)c1cnccn1,0.177,–
CN1OC[C@@H]2CN(C(=O)c3ccc(-c4ccccc4)cc3)[C@H](c3ccc(-c4cccc(F)c4)cc3)C[C@@H]21,-9.37,–
O=C(c1cnn2c1NC(=C1CC1)C=C2C(F)F)N1CCc2ccccc2C1,7.8,–
O=C(Nc1cccc(Cl)c1)c1cc([N+](=O)[O-])ccc1N1CCN(CCO)CC1,-0.872,–
COc1ccc([C@H]2C[C@@H](n3cc(COC(=O)c4ccccc4)nn3)[C@H](O)CN2C(=O)c2cccs2)cc1,9.34,–
O=C(CSc1nnc2scc(-c3ccc(F)cc3)n12)NCc1ccco1,-5.87,–
Cc1cc(C)cc(NC(=O)Cn2nc(N3CCN(c4ccccc4)CC3)ccc2=O)c1,0,–
CCc1ccc(NC(=O)CSc2nc3ccccc3c(=O)n2CCN2CCOCC2)cc1,–,8.2 µM (active)
COc1ccc(NC(=O)N(C)C[C@H]2Oc3ncc(C#C[C@@H](C)O)cc3C(=O)N([C@H](C)CO)C[C@H]2C)cc1,-2.19,–
O=C(CNCCC1=CCCCC1)Nc1ccccc1N1CCCCCC1,–,11.6 µM (active)
C[C@]1(C(=O)NCCc2c[nH]c3ccccc23)C=C[C@@H](Cc2ccccc2)N1C(=O)c1ccccc1,-0.929,–
CC1CN(C(=O)c2cccc(NS(=O)(=O)c3ccc(Br)cc3)c2)CC(C)O1 (stereo unspecified),-24.9,–
CN(c1ccccc1)S(=O)(=O)c1cc(C(=O)OCC(=O)N2CCN(C(=O)c3ccco3)CC2)ccc1Cl,-22.2,–
COc1ccc(C(=O)ON=C2c3ccccc3-c3ccccc32)cc1OC,-13.7,–
COCCNC(=O)c1cc2c(Br)ccc(Br)c2nc1N,0,–
CC(=O)Nc1cnc(-c2ccc(O)cc2C)cn1,-0.324,–
COc1ccc(C)cc1-n1nnnc1SCc1nc2ccccc2c(=O)[nH]1,–,5.17 µM (active)
CCc1noc(C)c1C(=O)OCC(=O)c1ccc(NC(=O)CC(C)C)cc1,-24.6,–
CC(=O)Nc1cccc(Nc2ccc(C#N)cc2)c1,2.59,–
Cc1ccc(S(=O)(=O)c2c(N)n(C)c3nc4ccccc4nc23)cc1,-1.9,–
C[C@H](NC(=O)CC[C@H]1O[C@@H](n2ccc(=O)[nH]c2=O)[C@H](O)[C@@H]1O)c1cccc2ccccc12,14.5,–
CCN(CC)Cc1nc2sc(C)c(C)c2c(=O)[nH]1,0,–
Cc1cc(C(=O)Nc2nnc(C3CC3)s2)c(C)s1,-22.1,–

Structure (SMILES),"activity change, negative = cytotoxicity [%]",Potency
COCCn1c(C)cc(C(=O)CSc2ncnc3sc4c(c23)CCC4)c1C,-0.688,–
CCc1nc2c(OCc3ccc(C(=O)OC)cc3)cccn2c1N(C)C(=O)C(C)C,0.64,–
CC(C)(C)C(=O)c1c(N)[nH]c(C(=O)c2ccccc2)c1-c1ccc(F)cc1,-12.2,–
COc1ccc(NC2CCCN(C(=O)c3ccccc3-c3ncc[nH]3)C2)cc1 (stereo unspecified),18.4,–
CCn1c(=N)n(CC(=O)c2cccc(OC)c2)c2ccccc21,–,8.2 µM (active)
Cc1ccc(Cl)cc1N1CCN(C(=O)C2CCC(CNS(=O)(=O)c3cccs3)CC2)CC1 (stereo unspecified),–,10.3 µM (active)
N#C/C(=C\c1ccc(-c2cccc([N+](=O)[O-])c2)o1)C(=O)NCCN1CCOCC1,-8.35,–
CCOC(=O)C1CCCN(S(=O)(=O)c2cc(-c3cc(C)no3)ccc2OC)C1 (stereo unspecified),4.24,–
COc1ccc(Cl)cc1NC(=O)COC(=O)C(CC(C)C)N1C(=O)C2CC=CCC2C1=O (stereo unspecified),–,10.3 µM (active)
CN1CC(c2ccccc2)C2(COc3ccccc3C2=O)C12C(=O)Nc1ccccc12 (stereo unspecified),–,20.6 µM (active)
O=S1(=O)CC(N2CCN(c3ccccn3)CC2)CN1Cc1ccc(F)cc1 (stereo unspecified),-24.7,–
O=C(CSc1ncn[nH]1)Nc1nc2c(F)c(F)c(F)cc2s1,13.1,–
O=C(c1ccc(N2CCOCC2)c([N+](=O)[O-])c1)N1CCN(c2ccccc2F)CC1,-21.3,–
Cc1cc(C)cc(NS(=O)(=O)c2ccc(Oc3ncc(C(F)(F)F)cc3Cl)cc2)c1,–,16.4 µM (active)
CCc1ccc(OC2(C)CCN(CCOc3ccc(C)cc3)C2)cc1 (stereo unspecified),-11.1,–
COc1ccc(-c2nc(CCNC(=O)c3ccc(Br)o3)cs2)cc1,0,–
COc1ccc(CNC(=O)C2CCN(C(=O)c3ccccc3)CC2)cc1,19,–
CCOC(=O)c1c(C)oc2ccc(OCC(=O)N(CC)CC)cc12,0,–
CC(=NCc1ccco1)C1=C(O)c2ccccc2C1=O,-27.6,–
Cc1ccccc1Nc1nc(N)nc(CSc2ccccc2)n1,-12.7,–
COC(=O)c1ccccc1SC1CC(=O)N(c2cccc(C)c2)C1=O (stereo unspecified),-2.53,–
CCc1ccc([C@@H]2CC(=O)[C@@H]3CN(S(=O)(=O)c4ccc(C)cc4)[C@H](c4ccc(Cl)cc4)C[C@@H]3N2S(=O)(=O)c2ccc(C)cc2)cc1,14.3,–
Cc1cc(=O)oc2cc(OCC3CC(c4ccccc4Cl)=NO3)ccc12 (stereo unspecified),–,1.16 µM (active)
